In assay [1] the test system is PRMT1 (protein arginine N-methyltransferase 1). Briefly: small molecules binding arginine methyltransferase PRMT1 – biochemical, small-molecule microarray, 635 nm fluorescence, primary screen (AID 1088).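 Note: binding of Prmt1 protein to compounds spotted on small-molecule microarray slides.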 The following applies: higher = more signal.
Assay [2] is described as follows: growth effects on S. cerevisiae YJM789 – YJM789 clinical isolate, OD600, 24 h, basal, primary screen (AID 1089).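 Note: growth of clinical yeast isolate S. cerevisiae YJM 789 seeded 1000 cells per well; test concentration not given here.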 The following applies: higher = more signal, called active from +8 up or from −8 down.
Assay [3] is described as follows: S. pombe growth modifiers, basal conditions – strain 972, OD600, 24 h, no modulator, primary screen (AID 1090).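 Note: basal condition with compound alone and no growth modifier present; test concentration not given here.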 The following applies: S. pombe 972 growth, higher = more signal, called active from +8 up or from −8 down.
A short description of assay [4]: budding yeast growth modifiers under rapamycin – strain BY4716, OD600, 96 h, primary screen (AID 1091). Note: test concentration not given here. The conditions noted are these: S. cerevisiae BY4716 + rapamycin, higher = more signal, called active from +8 up or from −8 down.
In assay [5] the target is Torsin-1A-interacting protein 2 (Homo sapiens) (UniProt Q8NFQ8). Kind of assay: small molecules binding lysate-expressed LULL1 – cell lysate, human LULL1 lysate, 635/667 nm fluorescence, primary screen (AID 1092).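 Note: probe is lysate of COS7 cells overexpressing human LULL1; score merges per-feature 667 nm fluorescence with signal-to-noise.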 The conditions noted are these: small-molecule microarray, hLULL1 lysate binding, 635 nm fluorescence; higher = more signal.
Assay [6] in a line: optical density change of DRC41 E. coli – strain DRC41, OD650, 24 h, E. coli filamentation project, primary screen (AID 1093).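 Note: MC1000 strain lacking acrAB efflux and sulA so SOS filamentation is blocked; test concentration not given here.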 The conditions noted are these: E. coli DRC41 growth, higher = more signal, called active from +8 up or from −8 down.
A short description of assay [7]: probe aLefty2 binding to arrayed compounds – biochemical, biotinylated probe, 635/667 nm fluorescence, primary screen (AID 1094).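 Note: score merges spot fluorescence near 667 nm with spot signal-to-noise ratio.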 The conditions noted are these: small-molecule microarray, higher = more signal.
Assay [8] relates to Noggin (protein binding on small-molecule microarray). Kind of assay: small molecules binding Noggin protein – biochemical, 635/667 nm fluorescence, primary screen (AID 1095).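 Note: score merges 667 nm feature fluorescence with signal to noise over triplicate slides.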 The conditions noted are these: 635 nm fluorescence, higher = more signal.
Assay [9] deals with Neurogenic locus notch homolog protein 3 (Homo sapiens) (UniProt Q9UM47). Kind of assay: small molecules binding NOTCH3 protein – biochemical, 635/667 nm fluorescence, primary screen (AID 1096). The conditions noted are these: small-molecule microarray, 635 nm fluorescence, higher = more signal.
Assay [10] can be described thus: probe aEGFR binding to arrayed compounds – biochemical, biotinylated probe, 635/667 nm fluorescence, primary screen (AID 1097).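 Note: probe is a biotinylated anti-EGFR antibody binding compounds printed on slides; score combines fluorescence near 667 nm and signal to noise of each spot.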 The conditions noted are these: small-molecule microarray, higher = more signal.
The subject of assay [11] is Plasmodium falciparum Sir2 (PF13_0152, Sir2A). Briefly: Plasmodium falciparum Sir2A binding compounds – biochemical, small-molecule microarray, 635 nm fluorescence, primary screen (AID 1098).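 Note: score merges spot fluorescence intensity with its signal-to-noise ratio.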 The following applies: fluorescence 635 nm, higher = more signal.
A short description of assay [12]: probe aDKK1 binding to arrayed compounds – biochemical, biotinylated probe, 635/667 nm fluorescence, primary screen (AID 1099).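 Note: score merges 667nm spot fluorescence with signal to noise across triplicate slides; reference of the scale not given here.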 The conditions noted are these: small-molecule microarray, higher = more signal.
Assay [13] can be described thus: probe aCHRDL2 binding to arrayed compounds – biochemical, biotinylated probe, 635/667 nm fluorescence, primary screen (AID 1100). The conditions noted are these: small-molecule microarray, higher = more signal.
Assay [14] is described as follows: change in splice reporter luminescence, either direction, cell-based, HEK293, spliceosome inhibition project, primary screen (AID 1101).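 Note: HEK293 cells carrying a splicing-competent luciferase reporter gene; test concentration not given here.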 The following applies: HEK293 splicing luciferase reporter, 24 h, higher = more signal, called active from +8 up or from −8 down.
Assay [15] concerns the target Fibroblast growth factor 10 (Homo sapiens) (UniProt O15520). Kind of assay: compounds binding fibroblast growth factor 10 – biochemical, small-molecule microarray, 635 nm fluorescence, primary screen (AID 1102). The following applies: FGF10 binding, fluorescence 635 nm, higher = more signal.
The test system of assay [16] is glycogen synthase kinase-3 (GSK3A per assay name; protocol says GSK3B). Kind of assay: compounds binding glycogen synthase kinase-3 – biochemical, small-molecule microarray, 635 nm fluorescence, GSK3A, primary screen (AID 1103). Note: the record names both GSK3A and GSK3B. The following applies: fluorescence 635 nm, higher = more signal.
Assay [17] deals with Epidermal growth factor receptor (Homo sapiens) (UniProt P00533). Briefly: compounds binding epidermal growth factor receptor – biochemical, small-molecule microarray, 635 nm fluorescence, primary screen (AID 1104).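 Note: score merges 667 nm emission intensity with spot signal to noise over triplicate slides.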 The following applies: EGFR binding, higher = more signal.
Assay [18] has as its target Follistatin-related protein 3 (Homo sapiens) (UniProt O95633). Kind of assay: compounds binding follistatin-related protein 3 – biochemical, small-molecule microarray, 635 nm fluorescence, primary screen (AID 1105).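 Note: score merges emission near 667 nm and signal to noise per printed spot across three slides.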 The conditions noted are these: FSTL3 binding, higher = more signal.
Assay [19] addresses Dickkopf-related protein 1 (Homo sapiens) (UniProt O94907). Kind of assay: small molecules binding DKK1 protein – biochemical, small-molecule microarray, 635 nm fluorescence scan, primary screen (AID 1106).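 Note: score merges emission near 667 nm with signal to noise over three replicate slides.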 The following applies: higher = more signal.
Assay [20] relates to Inhibin beta A chain (activin A). Kind of assay: small molecules binding activin A – biochemical, small-molecule microarray, 635 nm fluorescence scan, primary screen (AID 1107).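 Note: mouse activin A protein probed at 4.33 µg/mL on printed slides; score merges bound-protein fluorescence near 667 nm with spot signal-to-noise.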 The following applies: INHBA, higher = more signal.

Calls of active or inactive are those of the source.

Sequence of Dickkopf-related protein 1 (Homo sapiens) (O94907 whole entry, looked up): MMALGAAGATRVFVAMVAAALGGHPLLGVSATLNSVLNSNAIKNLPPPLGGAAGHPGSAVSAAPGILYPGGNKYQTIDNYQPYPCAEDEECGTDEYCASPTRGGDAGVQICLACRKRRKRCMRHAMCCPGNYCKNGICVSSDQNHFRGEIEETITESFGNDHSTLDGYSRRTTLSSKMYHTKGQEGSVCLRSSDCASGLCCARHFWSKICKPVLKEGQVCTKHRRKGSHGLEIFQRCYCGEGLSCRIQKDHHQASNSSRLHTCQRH
Sequence of Follistatin-related protein 3 (Homo sapiens) (O95633 whole entry, looked up): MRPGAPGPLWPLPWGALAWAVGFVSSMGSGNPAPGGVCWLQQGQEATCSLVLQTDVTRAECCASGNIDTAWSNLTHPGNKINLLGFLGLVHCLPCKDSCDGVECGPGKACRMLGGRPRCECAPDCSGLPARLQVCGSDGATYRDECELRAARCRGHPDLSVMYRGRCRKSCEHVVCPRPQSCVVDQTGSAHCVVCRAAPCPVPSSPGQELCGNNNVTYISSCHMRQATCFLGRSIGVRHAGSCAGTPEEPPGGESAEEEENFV
Sequence of Epidermal growth factor receptor (Homo sapiens) (P00533 whole entry, looked up): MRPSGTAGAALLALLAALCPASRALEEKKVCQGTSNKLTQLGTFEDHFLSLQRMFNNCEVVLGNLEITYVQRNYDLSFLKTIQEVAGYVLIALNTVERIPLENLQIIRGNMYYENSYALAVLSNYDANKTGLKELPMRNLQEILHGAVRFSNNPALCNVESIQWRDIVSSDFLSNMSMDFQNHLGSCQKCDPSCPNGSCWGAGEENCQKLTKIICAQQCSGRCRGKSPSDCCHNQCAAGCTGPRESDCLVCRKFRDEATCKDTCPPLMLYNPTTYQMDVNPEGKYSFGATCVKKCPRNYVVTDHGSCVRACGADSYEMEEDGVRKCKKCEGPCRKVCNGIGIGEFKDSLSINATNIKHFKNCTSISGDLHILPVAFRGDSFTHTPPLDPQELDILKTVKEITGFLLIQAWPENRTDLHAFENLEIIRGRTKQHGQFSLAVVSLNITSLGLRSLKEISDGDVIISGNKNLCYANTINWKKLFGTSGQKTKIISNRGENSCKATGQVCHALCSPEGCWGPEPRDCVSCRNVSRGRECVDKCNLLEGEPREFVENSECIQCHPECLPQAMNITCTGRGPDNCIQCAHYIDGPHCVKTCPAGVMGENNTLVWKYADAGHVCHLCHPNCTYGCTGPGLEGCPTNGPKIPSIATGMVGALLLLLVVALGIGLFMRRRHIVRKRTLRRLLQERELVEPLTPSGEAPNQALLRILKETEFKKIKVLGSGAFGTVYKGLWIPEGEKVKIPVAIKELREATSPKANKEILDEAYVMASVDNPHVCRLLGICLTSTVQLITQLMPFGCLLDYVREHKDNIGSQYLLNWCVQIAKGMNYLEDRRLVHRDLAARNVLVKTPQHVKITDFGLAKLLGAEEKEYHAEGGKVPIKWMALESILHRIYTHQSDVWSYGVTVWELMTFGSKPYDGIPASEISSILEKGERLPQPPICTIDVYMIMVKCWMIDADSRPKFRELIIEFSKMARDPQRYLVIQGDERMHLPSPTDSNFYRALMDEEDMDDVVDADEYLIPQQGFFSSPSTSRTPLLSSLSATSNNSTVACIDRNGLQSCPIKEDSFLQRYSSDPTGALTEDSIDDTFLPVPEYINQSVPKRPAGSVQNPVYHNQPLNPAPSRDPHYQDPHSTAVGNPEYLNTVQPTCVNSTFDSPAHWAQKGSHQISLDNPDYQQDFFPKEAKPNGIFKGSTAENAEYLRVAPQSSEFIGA
Sequence of Neurogenic locus notch homolog protein 3 (Homo sapiens) (Q9UM47 whole entry, looked up): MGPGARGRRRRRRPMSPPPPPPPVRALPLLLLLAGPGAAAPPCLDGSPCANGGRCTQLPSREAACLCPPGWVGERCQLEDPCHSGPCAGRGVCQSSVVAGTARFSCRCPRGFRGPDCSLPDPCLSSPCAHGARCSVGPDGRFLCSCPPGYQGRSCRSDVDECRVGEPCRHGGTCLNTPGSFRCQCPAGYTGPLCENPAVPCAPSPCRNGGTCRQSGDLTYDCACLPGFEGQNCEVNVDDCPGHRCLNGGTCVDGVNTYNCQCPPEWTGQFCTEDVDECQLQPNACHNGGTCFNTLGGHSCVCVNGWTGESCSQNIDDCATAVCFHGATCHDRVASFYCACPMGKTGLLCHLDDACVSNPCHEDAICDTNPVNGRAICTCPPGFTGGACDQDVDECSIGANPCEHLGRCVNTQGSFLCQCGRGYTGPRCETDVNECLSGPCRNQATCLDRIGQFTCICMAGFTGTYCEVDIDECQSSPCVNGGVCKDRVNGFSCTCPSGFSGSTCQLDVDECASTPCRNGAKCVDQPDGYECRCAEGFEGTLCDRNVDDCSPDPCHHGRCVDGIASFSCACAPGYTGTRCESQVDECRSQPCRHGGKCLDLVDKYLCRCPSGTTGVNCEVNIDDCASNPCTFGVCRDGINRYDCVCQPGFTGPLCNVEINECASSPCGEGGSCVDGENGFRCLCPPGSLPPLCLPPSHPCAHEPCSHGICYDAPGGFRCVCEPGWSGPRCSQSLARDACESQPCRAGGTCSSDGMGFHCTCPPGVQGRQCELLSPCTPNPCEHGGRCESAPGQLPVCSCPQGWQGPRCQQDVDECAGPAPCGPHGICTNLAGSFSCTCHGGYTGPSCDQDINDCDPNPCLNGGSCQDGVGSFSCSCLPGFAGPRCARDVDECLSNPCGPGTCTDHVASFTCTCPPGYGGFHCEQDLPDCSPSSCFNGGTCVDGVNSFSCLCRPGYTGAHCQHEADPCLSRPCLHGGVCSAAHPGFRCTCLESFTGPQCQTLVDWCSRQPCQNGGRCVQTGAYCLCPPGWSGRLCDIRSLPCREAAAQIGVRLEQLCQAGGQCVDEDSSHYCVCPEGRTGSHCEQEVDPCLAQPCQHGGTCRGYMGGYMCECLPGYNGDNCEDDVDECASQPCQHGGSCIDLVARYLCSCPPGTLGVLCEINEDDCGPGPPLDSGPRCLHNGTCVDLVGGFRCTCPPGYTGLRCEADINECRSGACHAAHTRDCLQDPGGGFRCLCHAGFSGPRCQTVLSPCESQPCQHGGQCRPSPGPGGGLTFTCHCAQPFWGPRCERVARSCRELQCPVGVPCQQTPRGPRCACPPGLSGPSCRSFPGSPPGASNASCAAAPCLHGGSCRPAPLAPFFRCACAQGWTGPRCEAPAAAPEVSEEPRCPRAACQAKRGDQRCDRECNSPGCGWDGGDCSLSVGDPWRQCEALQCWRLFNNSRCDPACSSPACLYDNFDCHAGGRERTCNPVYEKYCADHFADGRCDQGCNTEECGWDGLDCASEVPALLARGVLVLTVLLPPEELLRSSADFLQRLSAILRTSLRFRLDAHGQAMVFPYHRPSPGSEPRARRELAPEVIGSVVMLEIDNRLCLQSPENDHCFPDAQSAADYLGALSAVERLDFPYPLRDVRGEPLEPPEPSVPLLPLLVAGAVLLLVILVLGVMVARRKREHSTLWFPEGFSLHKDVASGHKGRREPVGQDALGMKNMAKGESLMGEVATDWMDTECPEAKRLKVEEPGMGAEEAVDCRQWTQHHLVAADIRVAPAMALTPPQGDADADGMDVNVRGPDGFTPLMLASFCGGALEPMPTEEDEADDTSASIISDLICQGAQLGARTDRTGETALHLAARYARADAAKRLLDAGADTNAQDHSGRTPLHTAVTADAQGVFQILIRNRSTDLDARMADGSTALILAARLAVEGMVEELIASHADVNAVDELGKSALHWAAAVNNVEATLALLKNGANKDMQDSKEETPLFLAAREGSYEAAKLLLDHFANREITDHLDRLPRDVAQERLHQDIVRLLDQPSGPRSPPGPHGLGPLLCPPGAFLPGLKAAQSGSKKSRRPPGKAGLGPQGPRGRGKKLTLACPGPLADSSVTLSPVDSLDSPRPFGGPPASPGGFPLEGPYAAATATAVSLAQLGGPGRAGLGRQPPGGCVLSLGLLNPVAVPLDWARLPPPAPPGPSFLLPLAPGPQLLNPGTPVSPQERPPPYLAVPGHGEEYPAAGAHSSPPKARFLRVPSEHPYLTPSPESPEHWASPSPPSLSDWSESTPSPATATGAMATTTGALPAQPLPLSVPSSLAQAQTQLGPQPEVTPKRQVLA
Sequence of Fibroblast growth factor 10 (Homo sapiens) (O15520 whole entry, looked up): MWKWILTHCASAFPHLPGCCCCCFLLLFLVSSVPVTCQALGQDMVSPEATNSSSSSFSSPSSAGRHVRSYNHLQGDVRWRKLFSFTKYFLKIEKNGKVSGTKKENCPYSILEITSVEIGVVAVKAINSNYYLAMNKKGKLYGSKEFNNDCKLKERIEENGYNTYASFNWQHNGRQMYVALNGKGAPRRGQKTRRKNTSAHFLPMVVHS
Sequence of Torsin-1A-interacting protein 2 (Homo sapiens) (Q8NFQ8 whole entry, looked up): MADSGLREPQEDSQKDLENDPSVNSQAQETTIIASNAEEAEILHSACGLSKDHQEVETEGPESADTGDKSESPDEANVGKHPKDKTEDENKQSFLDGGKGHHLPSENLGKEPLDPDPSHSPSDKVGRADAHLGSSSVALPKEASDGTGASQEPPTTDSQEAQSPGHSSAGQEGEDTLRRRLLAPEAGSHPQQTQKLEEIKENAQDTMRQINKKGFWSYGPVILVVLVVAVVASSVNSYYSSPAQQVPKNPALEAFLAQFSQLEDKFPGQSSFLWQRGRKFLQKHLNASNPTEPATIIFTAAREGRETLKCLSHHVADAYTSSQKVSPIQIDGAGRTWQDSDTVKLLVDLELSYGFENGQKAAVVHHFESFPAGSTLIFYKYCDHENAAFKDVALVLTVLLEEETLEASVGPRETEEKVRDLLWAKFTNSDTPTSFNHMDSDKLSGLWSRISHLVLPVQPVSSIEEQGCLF

Take `COc1ccc(O[C@H]2C=C[C@@H](c3ccccc3)O[C@@H]2CON=C(C)C)cc1`: the composite z-score in assay [1] was -0.818; in [5], -0.222; in assay [7], 0.175; in assay [8], -0.0668; in assay [9], -0.943; in assay [10], 0.0102. Further, the composite z-score in [11] is 1.04; in assay [12] it was 0.267; in [13], 0.755; in assay [15], -0.665; in [16], -1.12; in [17], -0.0601. The values for the composite z-score in [18], in assay [19] and in assay [20] were -0.0815, -0.292 and 1.42, respectively. Also, the z-score in assay [2] was 0.278 (inactive); in assay [3], -2.91 (inactive); in assay [4], 0.0212 (inactive); in assay [6], 0.511 (inactive); in assay [14], 1.07 (inactive).
`C=CC[C@@H]1C=C[C@H](ON=C2[C@H]3CCn4c(=O)n(-c5ccccc5)c(=O)n4[C@H]3[C@H](O)[C@@H]3O[C@H]23)[C@@H](CO)O1`: the composite z-score in [1] is -0.41; in assay [5], -0.114; in assay [7] it was -0.257; in assay [8], 0.308; in assay [9], -0.0701; in assay [10], 0.0434. The composite z-score is 0.482 in assay [11]; -0.378 in assay [12]; -0.548 in assay [13]; 0.51 in [15]; -0.596 in assay [16]; 0.55 in assay [17]. In addition, the values for the composite z-score in assay [18], in [19] and in assay [20] were 0.485, 0.536 and 0.376, respectively. The z-score in assay [2] is 0.552 (inactive); in assay [3] it was 0.383 (inactive); in [4], 1.04 (inactive); in [6] it was 0.607 (inactive); in [14], 0.492 (inactive).
For the compound `O=C1CCCC=C1C(O)CCOC(c1ccccc1)(c1ccccc1)c1ccccc1` (stereo not given), the composite z-score was -0.758 in assay [1]; -0.626 in [5]; -0.186 in assay [7]; 0.547 in assay [8]; 0.103 in assay [9]; -0.198 in [10]. The composite z-score is -0.0236 in assay [11]; -0.231 in [12]; -0.15 in assay [13]; 0.0203 in assay [15]; -0.388 in [16]; -0.0225 in assay [17]. Moreover, the figures for the composite z-score in [18], in assay [19] and in assay [20] were -0.108, 0.335 and 0.874, respectively. The z-score in assay [2] is 0.162 (inactive); in assay [3], -1.92 (inactive); in assay [4], 1.55 (inactive); in assay [6], -0.0634 (inactive); in [14] it was -0.0834 (inactive).
As for `COC(=O)CC=C[C@@H](C)[C@@H](C=NO[C@H](C)c1cn([C@H](CO)Cc2ccccc2)nn1)NS(=O)(=O)c1ccc(C)cc1`, the composite z-score in assay [1] was 0.915; in [5], 0.786; in assay [7], -0.0407; in assay [8] it was 0.857; in assay [9], -0.0329; in [10], 0.168. In addition, the composite z-score in assay [11] is 0.182; in assay [12] it was 0.0644; in [13], -0.0281; in [15], 0.532; in assay [16], 0.0796; in assay [17], 0.264. The composite z-score in assay [18] is 0.226; in assay [19], 0.0568; in assay [20] it was -0.119. Moreover, the z-score was -0.798 (inactive) in assay [2]; 0.359 (inactive) in [3]; -0.824 (inactive) in assay [4]; -0.297 (inactive) in assay [6]; 0.0956 (inactive) in assay [14].
Take `CCOC(=O)NN=C1C[C@@H](O)[C@@H](O)[C@@H]2[C@@H]3C(=O)N([C@@H](C)c4ccccc4)C(=O)[C@@H]3CC[C@H]12`: the composite z-score in [1] is 0.215; in assay [5] it was 0.261; in assay [7] it was -0.0458; in [8], 0.264; in [9], 0.507; in assay [10], 0.0122. Besides, the composite z-score in assay [11] is 0.209; in assay [12], -0.0719; in assay [13] it was -0.183; in [15] it was 0.225; in [16], 0.515; in assay [17], 0.308. Further, the composite z-score in [18] is 0.345; in assay [19], 0.309; in assay [20] it was 0.121. The z-score in [2] is -0.612 (inactive); in assay [3], 0.366 (inactive); in assay [4], -0.222 (inactive); in [6] it was 0.352 (inactive); in [14], -0.681 (inactive).

The record behind these values is PubChem BioAssay.
